SMILES strings stand for the structures. This is part of a sample that, as a whole, favours compounds with a hit. Of some 83,000 tested, about 20% had one in any assay.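 A percent growth of 40 corresponds to 60% growth inhibition; 0 means no net growth; -100 means all cells died. Active threshold: below 10.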 The source made the active and inactive calls.

4 compounds from PubChem BioAssay (NCI) can be followed below.

The assay concerns MDA-MB-468 breast. Nature of the assay: NCI-60 one-dose screen, 48 h (100 = growth as untreated, 0 = no growth, -100 = all killed). As to conditions: 10 µM unless noted.
Regarding `CCOC(=O)C(=Cc1ccccc1[N+](=O)[O-])C(=O)OCC`, the growth was 34.3% (inactive).

In the case of `CCN1CCN(S(=O)(=O)c2oc(-c3ccc(Cl)cc3)nc2C#N)CC1`, the growth is 24% (inactive).

In the case of `Cc1cc2c(cc1C)N(C(=O)CCl)CC(=O)N2`, the growth was -12.6% (active).

Take `CC1(C)CC(=O)CC2(C1)N=C(N)Nc1nc3ccccc3n12` (centres undefined): the growth was 107% (inactive).
